This is part of a sample that, as a whole, favours compounds with a hit. Of some 83,000 tested, about 20% had one in any assay.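 48-hour exposure, single concentration, 96-well plates; percent growth endpoint where 0 means no net growth. Active: below 10.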 Calls of active or inactive are those of the source.
What follows are compounds tested on OVCAR-3 ovarian (assay: NCI-60 one-dose screen, 48 h (100 = growth as untreated, 0 = no growth, -100 = all killed)). Conditions: 10 µM unless noted.
With CN1CCN(CCCNC(=O)c2c3c(n4ccccc24)C(=O)c2ncccc2C3=O)CC1 the growth was -10.7% (active).
In the case of CN1CCN(CC(=O)N(C)c2ccc(N=C(c3ccccc3)c3c(O)[nH]c4ccc([N+](=O)[O-])cc34)cc2)CC1, the growth is reported as 73.6% (inactive).
For CCCCCCCCNc1ncnc2c1ncn2Cc1nnc2c3ccccc3c(Cl)nn12, the growth was 58% (inactive).
In the case of CC/C(=C(/c1ccc(Cl)cc1)c1ccc(OCCCN(C)C)cc1)c1ccc(OC)cc1, the growth is reported as 68.8% (inactive).
CCN(CC)CCCNC(=O)c1c2c(n3ccccc13)C(=O)c1ncccc1C2=O was tested, and the growth was -39.5% (active).
With CCCn1cnc2c(c1=N)C(c1ccc(Cl)cc1)c1sc3c(F)cccc3c1O2 (configuration not stated) the growth was 81.4% (inactive).
In the case of Cc1ccc(C23CCC(=O)N2CCc2cncn23)cc1 (configuration not stated), the growth is reported as 113% (inactive).
With O=C(COc1ccc(/C=C2\Oc3ccccc3C2=O)cc1)Nc1nccs1 the growth was 97.2% (inactive).
For Cc1c(C(=O)C(SC(=S)N2CCOCC2)SC(=S)N2CCOCC2)nnn1-c1ccc([N+](=O)[O-])cc1, the growth was 108% (inactive).
O=[N+]([O-])c1ccc(Oc2cccc3c(Oc4ccc([N+](=O)[O-])cc4[N+](=O)[O-])cccc23)c([N+](=O)[O-])c1 was tested, and the growth was 95.2% (inactive).
CN(C)CCOc1ccc(/C(=C(/CCCCCCCCCC[P+](c2ccccc2)(c2ccccc2)c2ccccc2)c2ccccc2)c2ccccc2)cc1 was tested, and the growth was -93.9% (active).
With CC1(C)CC[C@]2(CO)CC[C@]3(C)C(=CC[C@@H]4[C@@]5(C)CCNCC(C)(C)[C@@H]5CC[C@]43C)[C@@H]2C1 the growth was 89.5% (inactive).

Source: PubChem BioAssay (NCI)
